Results on 5 compounds are retold here after PubChem BioAssay AID504697 (The Scripps Research Institute Molecular Screening Center, 2011).

The term EC50 denotes the midpoint of the concentration-response curve.

Active and inactive are the calls of the source.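 Rule for the calls: active = EC50 at or below 10 µM; inactive = EC50 above 10 µM.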

This experiment in a line: fluorescence interference artefacts, compound only, dose response, artefact control for cardiac thin filament activator project, biochemical, no RTF in test wells (AID 504697).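 Note: emission near 535 nm under roughly 485 nm excitation as for IANBD.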 The conditions noted are these: compound-only fluorescence in RTF assay buffer with Ca2+ (no RTF in test wells), artifact counterscreen. For orientation: A counterscreen serves to expose hits that act by an unwanted route or on another target.
Turning to `Cn1cc(/C=C2\SC(=S)N(NC(=O)c3ccccc3)C2=O)c2ccccc21`, the concentration giving a half-maximal response (EC50) was 9.01 µM (active).

Regarding `O=C(Nc1ccc(C(=O)N2CCOCC2)cc1)Nc1cccc(Cl)c1`, the EC50 is > 71.5 µM (inactive).

Consider `COc1ccccc1/C=C/C=C1\Oc2c(ccc(O)c2CN2CCN(CCO)CC2)C1=O`, for which the 50% effective concentration (EC50) is 3.63 µM (active).

`NC(=O)NC(=O)COC(=O)c1cccc(NS(=O)(=O)/C=C/c2ccccc2)c1`: the EC50 was > 71.5 µM (inactive).

Turning to `CC(=O)/C(C=Nc1noc(C)c1Br)=C(\C)O`, the EC50 is > 71.6 µM (inactive).
